Source: PubChem BioAssay
DT40 TDP1 no CPT: qHTS for Inhibitors of human tyrosyl-DNA phosphodiesterase 1 (TDP1): qHTS in cells in absence of CPT | DT40 Tdp1-/- hTDP1 cells, no CPT, ATP luminescence, 48 h | Potency, µM (top dose mostly 46.2 µM), for inactives: at the highest dose activity change, negative = growth inhibition, usual class: inhibitors | actives 15% (n = 420,000) | AID 686978, 2013; also: % is scaled to controls: 0 for no effect and ±100 for the full control effect; nearly all actives have a fitted effect of over 55% in size
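DT40 Tdp1-/-;hTDP1 cells, no CPT (DMSO vehicle only), 400 cells/well; compounds pin-transferred; ≥48 hr, 37 °C; CellTiter-Glo 30 min RT dark, luminescence read.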
HepG2 viability: HepG2 cytotoxicity, counter-screen for TGF-b inhibitors; HepG2 CAGA-GFP viability, ATP luminescence, 18 h; AID 588856; Potency, µM (top dose mostly 46.1 µM), for the others: top-dose activity change, negative = cytotoxicity, most hits filed as cytotoxic; actives 0.76% (n = 410,000)
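CellTiter-Glo luminescence gave cytotoxicity after 18 hours at 37 degrees C. The cells were HepG2 CAGA-GFP in 1% FBS DMEM, stimulated with 500 pg/mL TGF-beta after compound addition. %Activity was normalised to no-cell wells (complete cell-killing) and DMSO (no toxicity), and curves were fitted and classified.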
ATXN viability: cell viability loss in ATXN counter-screen | S2 cells (HEK-293 line with an ATXN2-luciferase reporter) viability, CellTiter-Fluor protease fluorescence, 24 h | AID 651635 | Potency, µM (highest dose often 56.7 µM), actives largely listed as cytotoxic | actives 0.49% (n = 400,000); also: nearly all actives have a fitted effect of over 40% in size
ATXN2 expr inh: inhibitors of ATXN2 expression. HEK-293 ATXN2-luciferase reporter, luminescence, 24 h. Potency, µM (doses to about 57 µM), for the others: top-dose activity change, negative = inhibition, actives largely listed as inhibitors. actives 0.72% (n = 360,000). AID 1745845; also: % is scaled to controls: 0 for no effect and ±100 for the full control effect; nearly all actives have a fitted effect of over 55% in size
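ATXN2-luciferase reporter cells (luciferase flanked by upstream and downstream ATXN2 gene portions) were treated 24 h at 37 °C with compounds at up to 57 uM. SteadyGlo luminescence gave expression; GF-AFC fluorescence gave viability.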
TGFb inhibitor: TGF-b pathway inhibition; HepG2 CAGA-GFP TGF-b/SMAD3 reporter, GFP fluorescence, 18 h; TGF-beta stimulated, 500 pg/mL final; Potency, µM (series often up to 46.1 µM), for the others: at the top dose activity, negative = inhibition, actives largely listed as inhibitors; actives 1.2% (n = 410,000); also: % is scaled to controls: 0 for no effect and ±100 for the full control effect; nearly all actives have a fitted effect of over 65% in size
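First, reporter cells (HEPG2 CAGA-GFP) rested 2 h at 37 degrees C. Next, compounds were pinned in and TGF-beta added to 500 pg/mL final. After 18 h, GFP was imaged per cell and summed per well.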
TDP1 cell CPT: DT40-hTDP1 cell growth loss with CPT. chicken DT40 Tdp1-/-;hTDP1 cells + 20 nM CPT, ATP luminescence, 48 h. Potency, µM (highest dose often 46.2 µM), for inactives: at the top dose activity change, negative = growth inhibition, actives largely listed as inhibitors. actives 12% (n = 420,000). AID 686979; also: % is scaled to controls: 0 for no effect and ±100 for the full control effect; nearly all actives have a fitted effect of over 55% in size
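Cell growth measured by CellTiter-Glo luminescence after a minimum 48 h, 37 C compound exposure with 20 nM CPT in Tdp1-knockout DT40 cells stably expressing hTDP1, seeded 400/well; qHTS titration format.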
Numbers without * were called inactive; i = inactive; ? = inconclusive; / = not tested or not shown; ! = not active in a repeat; [ ] = another dose, or the depositor's remark. In the library only some 17% were active in any assay of this set; here they are far more common. Calls follow the shape of the dose curve; as a rule, active = well fitted curve in the direction sought with a large enough effect; inconclusive = small, poorly fitted or top-dose-only effect, or another doubt; inactive = no such curve, though single readings can be large; an effect the other way counts as inactive or inconclusive. Potency is read from the fitted curve at half-maximal effect.

SMILES | DT40 TDP1 no CPT | HepG2 viability | ATXN viability | ATXN2 expr inh | TGFb inhibitor | TDP1 cell CPT
Cc1ccccc1OCC(=O)Nc1ccc2oc(-c3ccc(F)cc3)nc2c1 | -22% | -21% | i | -1% | 2% | -23%
CC(C)N(Cc1nc(-c2ccc3c(c2)OCO3)no1)Cc1nccn1C | ? | -3% | i | / | -14% | -27%
O=C(Cn1c(=O)c2ccccc2n(CC(=O)Nc2ccc(F)cc2)c1=O)NCCc1ccccc1 | ? | -17% | i | -24% | 7% | -14%
COc1ccccc1COC(=O)CN1C(=O)NC2(CCCCC2C)C1=O (centres undefined) | -12% | -11% | i | 30% | 2% | 38%
CCC(COC)NCc1cn(-c2ccc(OC)cc2)nc1-c1cccc(F)c1 (centres undefined) | 23µM* | -17% | ? | ? | -12% | 16µM*
COc1ccc(-c2nnc(Nc3ccc(OC)c(C(N)=O)c3)c3ccccc23)cc1 | 16µM* | -25% | / | / | ? | ?
CC(NC(=O)C1CCC(CNS(=O)(=O)c2ccc3c(c2)C(C)(C)C(=O)N3C)CC1)c1ccccc1 (centres undefined) | -24% | -8% | i | -11% | -10% | -4%
CCC1=C(OC(=O)N(CC)CC)N2C(=O)OC(=NCCc3c[nH]c4ccccc34)[C@]2(Cc2ccccc2)[C@H]2C1=CC[C@H]1C(=O)N(CC(=O)OC)C(=O)[C@H]12 | ? | -17% | ? | -19% | -20% | ?
O=C(CSc1nnc(-c2cccs2)n1Cc1ccccc1)NCc1ccc2c(c1)OCO2 | ? | -14% | i | 6% | 0% | 23µM*
CCOC(=O)N1CCC(Nc2c(NCCCN(C)Cc3ccccc3)c(=O)c2=O)CC1 | -14% | 3% | i | 4% | 4% | 11%
CC(=O)Nc1ccc(S(=O)(=O)NNC(=S)NCC2CCCO2)cc1 (centres undefined) | -6% | 5% | i | -8% | -5% | -1%
CCCNc1nc(-c2ccccc2)c(C(=O)OCC)cc1C#N | 2.9µM* | 5% | i | -9% | -47% | 2.9µM*
CCCN(C(=O)c1cc2c(s1)-c1ccccc1OC2)c1ccccc1F | / | -21% | i | ? | ? | /
Nc1nonc1-n1nnc(C(=O)N/N=C/c2ccccn2)c1CNc1ccccc1 | ? | -21% | ? | / | -13% | ?
Cc1cc(Nc2ccc([N+](=O)[O-])cc2)c2ccccc2n1 | 18µM* | -65% | ? | -36% | ? | 16µM*
O=C(NC1CC(=O)N(c2ccc(Cl)cc2)C1)c1ccc2c(c1)OCO2 (centres undefined) | ? | -1% | / | / | -8% | -17%
COc1ccccc1Sc1nc(-c2ccccc2)ncc1OC | 21µM* | -14% | ? | -3% | -8% | ?
COc1ccc(OCc2ccc(-c3nc(C#N)c(N4CCN(C)CC4)o3)o2)cc1 | 15µM* | -26% | i | -25% | -14% | ?
COc1ccc(CNC(=O)c2cccc3c(-c4ccc(F)c(F)c4)coc23)cc1OC | 12µM* | -22% | i | 0% | -25% | 21µM*
CCCn1nc(C(=O)N2CCN(c3ccccn3)CC2)c2ccccc2c1=O | ? | 6% | ? | -6% | 6% | -17%
O=C(CNC(=O)Cn1ccc2ccccc2c1=O)NCCCN1CCN(c2cccc(Cl)c2)CC1 | 26µM* | -16% | i | -16% | -8% | ?
COc1cc2c(cc1NC(=O)CSc1nccn1C)oc1ccccc12 | 18µM* | -23% | i | / | -5% | ?
CCn1cc(C=C2C(=O)c3ccccc3C2=O)c2ccccc21 | ? | -10% | i | -6% | -3% | -7%
COc1ccccc1C(=O)C1CCCN(Cc2cccc3nccnc23)C1 (centres undefined) | -27% | -20% | ? | -13% | 6% | -23%
CSCCCNC(=O)c1ccc(OC2CCN(CCc3ccccc3)CC2)cc1 | ? | -29% | i | / | -20% | ?
SMILES | DT40 TDP1 no CPT | HepG2 viability | ATXN viability | ATXN2 expr inh | TGFb inhibitor | TDP1 cell CPT
CCN1/C(=C/c2sc(-c3ccccc3C)c[n+]2C)Sc2ccccc21 | 0.21µM* | -31% | / | ? | 2.5µM* | 0.26µM*
CCOC(=O)C(=CNc1ccc(N2CCCCC2)c(S(=O)(=O)Nc2ccccc2OC)c1)C(=O)OCC | 5.8µM* | -2% | i | -6% | -24% | 3.7µM*
Oc1ccccc1-c1cc(C(F)(F)C(F)F)nc(-c2ccccc2)n1 | -29% | -4% | i | -8% | -4% | -12%
Cn1c(Oc2ccc3c(c2)OCO3)nc2c1c(=O)n(Cc1ccccc1)c(=O)n2C | ? | -2% | i | 14% | 11% | ?
Cc1cc(SCC(=O)NCc2ccccc2Cl)nc(=O)[nH]1 | -5% | -8% | i | -4% | 2% | 10%
O=c1c2ccccc2nc(/C=C/c2c[nH]c3ccccc23)n1CCO | 6.5µM* | -6% | / | 68% | 3% | 4.6µM*
Cc1ccc(C(=O)/C=C/c2ccccc2)o1 | 15µM* | -49% | i | 8% | -25% | ?
O=C1c2ccccc2C(O)(c2ncc[nH]2)N1CCc1ccccc1 (centres undefined) | 9% | -28% | i | 4% | -4% | ?
COCCOC(=O)c1c(C)nc(SCC(=O)Nc2cccc3ccccc23)c(C#N)c1-c1ccco1 | 29µM* | -12% | i | ? | 6% | ?
COc1ccc(C2(OC)Oc3cc(OC)ccc3C(=O)C2(O)OC)cc1 (centres undefined) | ? | 0% | i | -9% | ? | 23µM*
CCOC(=O)c1c(-c2ccc(F)cc2)csc1NC(=O)CN1C(=O)NC2(CCCCC2C)C1=O (centres undefined) | ? | 4% | ? | -35% | -12% | 21µM*
CNc1ccccc(-c2ccc3ccccc3n2)c1=O | 23µM* | -16% | i | 23% | -3% | ?
Cc1cc(C)nc(Sc2nc(C)nc3c2oc2ccccc23)n1 | 23µM* | 7% | i | 18% | ? | ?
CCOc1cccc2sc(N3CCN(C(=O)C(C)(C)C)CC3)nc12 | 21µM* | -9% | / | / | -27% | ?
Cc1ccc(F)cc1NC(=O)C1CC(=O)N(Cc2ccccc2)C1 (centres undefined) | -8% | -8% | i | / | ? | 3%
COc1ccc(OC)c(CCNC(=O)CS(=O)(=O)Cc2nc(-c3cccc(Cl)c3)oc2C)c1 | ? | -42% | ? | ? | 16µM* | ?
Cc1ccc(C)c(N2CCN(C(=O)c3ccc(NC(=O)c4nsc5ccccc45)cc3)CC2)c1 | 18µM* | 4% | i | 72% | -2% | 21µM*
c1csc(CNc2ncnc3ccc(-c4ccoc4)cc23)c1 | -25% | -66% | i | 9% | -19% | ?
Cc1ccc2c(c1)c(-c1ccccc1)nc1nnnn12 | ? | 7% | i | -23% | 0% | -8%
